From publication PMC13083723 (Patterns, 2026)
In all, about 5,400 compounds went through this assay and about 190 (3.5%) showed an effect of 50% or more. What follows is part of a selection rich in strong results, with near analogues and random picks from the rest.

Test system: Vero-E6
Assay: primary screen, phospholipidosis by LipidTOX staining; higher = more effect of the substance
Conditions: 10 µM
Outline: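 Single-concentration screen at 10 μM, with DMSO 0.1 v/v % and amiodarone 10 μM as controls. Read-out is LipidTOX Red phospholipid staining, which tolerates aldehyde fixation, in Vero-E6 cells.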

Row | Compound | result_ITMP [%]
1 | CC(C)NC[C@@H](O)COc1cccc2ccccc12 [R4A_0000150_002 / SPE_K13994703] | 20.2
2 | C[C@]12CCC(=O)C=C1CC[C@@H]1[C@@H]2C(=O)C[C@]2(C)C(=O)CC[C@@H]12 | -0.84
3 | CN1CCC(=C2c3ccccc3CCc3sccc32)CC1 | 42.6
4 | CN1C2CCC1CC(OC(c1ccc(F)cc1)c1ccc(F)cc1)C2 (centres unmarked) | 61.5
5 | O=P([O-])(O)C(Cl)(Cl)P(=O)([O-])O | -2.27
6 | CN1CCC(CNc2ccc3ncc(-c4cccc(OC(F)(F)F)c4)n3n2)CC1 | 62.4
7 | COc1ccc(NC(=O)c2ccc(-c3ccc(-c4noc(C)n4)cc3C)cc2)cc1N1CCN(C)CC1 | 142
8 | C[C@@H]1CC[C@@]2(NC1)O[C@H]1C[C@H]3[C@@H]4CC=C5C[C@@H](O[C@@H]6O[C@H](CO)[C@@H](O[C@@H]7O[C@@H](C)[C@H](O)[C@@H](O)[C@H]7O)[C@H](O)[C@H]6O[C@@H]6O[C@@H](C)[C@H](O)[C@@H](O)[C@H]6O)CC[C@]5(C)[C@H]4CC[C@]3(C)[C@H]1[C@@H]2C | -0.25
9 | c1ccc(CN(CC2=NCCN2)c2ccccc2)cc1 | 16.9
10 | CCOc1cc2ncc(C#N)c(Nc3ccc(OCc4ccccn4)c(Cl)c3)c2cc1NC(=O)/C=C/CN(C)C | 0.53
11 | CO[C@@]1(NC(=O)C(C(=O)[O-])c2ccc(O)cc2)C(=O)N2C(C(=O)[O-])=C(CSc3nnnn3C)CO[C@@H]21 (some centres unmarked) | -4.09
12 | O=C(NOCC1CC1)c1ccc(F)c(F)c1Nc1ccc(I)cc1Cl | 1.02
13 | CN1CCN(C(=O)CN[C@@H]2C[C@H]2c2ccc(OCc3ccccc3)cc2)CC1 | 87.7
14 | OCCN1CCN(CCCN2c3ccccc3Sc3ccc(C(F)(F)F)cc32)CC1 | 60.4
15 | CC1(C)[C@H]2CC[C@@]1(C)[C@H](O)[C@@H]2O | -3.19
16 | C[C@]12CC[C@@H]3c4ccc(OC(=O)N(CCCl)CCCl)cc4CC[C@H]3[C@@H]1CC[C@@H]2OP(=O)([O-])[O-] | -4.08
17 | CCCCOc1c(C(=O)c2c(F)cc(C)cc2F)cnc2[nH]ncc12 | 7.58
18 | Cc1cccn2c(=O)c(-c3nn[n-]n3)cnc12 | -2.44
19 | O=C([O-])c1cc2cc(Cc3cccnc3)ccc2o1 | -0.95
20 | Cc1cc(-c2cc(O)ccc2Cl)cc2nnc(Nc3ccc(OCCN4CCCC4)cc3)nc12 | -2.38
21 | O=C([O-])C(Cl)Cl | -4.51
22 | Cc1ccc(C(=O)Nc2ccc(CN3CCN(C)CC3)c(C(F)(F)F)c2)cc1C#Cc1cnc2[nH]ncc2c1 | 6.57
23 | NCCCCCC(O)(P(=O)([O-])O)P(=O)(O)O | -0.14
